Results on 54 sequences are retold here after publication PMC7819943, “Rice protein-binding microarrays: a tool to detect cis-acting elements near promoter regions in rice”.

The full ranking holds about 68,000 sequences; the median of “fluorescence intensity (a.u.)” is about 9,100, and the highest 2% start at about 16,000. This excerpt belongs to a sample that is enriched for the highest values.

Sequence of OsWRKY34 (Q0JBA9 entry or part of it): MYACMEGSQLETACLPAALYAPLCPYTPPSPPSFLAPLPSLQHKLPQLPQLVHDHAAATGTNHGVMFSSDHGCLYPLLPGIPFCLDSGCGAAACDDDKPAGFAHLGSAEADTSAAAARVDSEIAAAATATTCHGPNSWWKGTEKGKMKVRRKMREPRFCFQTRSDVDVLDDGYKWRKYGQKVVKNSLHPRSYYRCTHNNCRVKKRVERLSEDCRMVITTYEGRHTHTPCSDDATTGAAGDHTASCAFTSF

In this test the target is OsWRKY34 (Oryza sativa, UniProt Q0JBA9 1-250). The experiment in a line: protein-binding microarray (RPBM); PBS, 2% BSA, 51.3 ng/ul salmon testes DNA, 50 uM zinc acetate, 200 nM TF, 25 C, 1 h; high values mean tight binding. To be noted: protein: recombinant; tags: N-terminal polyhistidine and DsRed monomer fusion (pET32a); label: CyDye5-dUTP incorporated in the synthesized complementary strand; 3' TTTTT single-stranded linker to array surface; dsDNA, one strand shown. In short, it runs like this:
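Binding signal is defined as the fluorescence intensity of each feature in arbitrary units, read on an Axon 4000B scanner. Transcription factors with N-terminal polyhistidine and DsRed fusions came from E. coli BL21-CodonPlus and were purified on Ni–NTA. They were incubated at 200 nM for 1 h at 25 °C on a custom Agilent array that had been made double-stranded with Cy5-dUTP, with 50 µM zinc acetate present, and the array was washed.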
In the case of “ACACCGCTGACTTTTTAAAACATGTTTTACCGTTCGTCTTCGGAGTCACCTAGTGCAG”, the binding signal is 13600 fluorescence intensity (a.u.).
As to “CTCCCGTCAGTTGACCGTGTGTTGACCGTTAATTCTCAAGCGGAGTCACCTAGTGCAG”, the binding signal is 17500 fluorescence intensity (a.u.).
The result for “ATTTTCCTTGTTTTGATGTTTTCTGGTTGGGGAAGGGTTACGGAGTCACCTAGTGCAG” reads 24600 fluorescence intensity (a.u.).
The result for “ACTGTAGCCCATTTTTGATATGGCCAAGGCCCACATAGCACGGAGTCACCTAGTGCAG” reads 8260 fluorescence intensity (a.u.); that for “TTGTTTGACTCTTTTTTAATTAAATTTCTATAAGTTTAATCGGAGTCACCTAGTGCAG”, 8280 fluorescence intensity (a.u.).
For “AATTAGTTTCTTGCTTCTTCTTTTTTCTTTTCTTTTTCATCGGAGTCACCTAGTGCAG” the value was 8210 fluorescence intensity (a.u.); for “AACCTCCAACCTTTTAATTTCTCACGCGACCATGCACGACCGGAGTCACCTAGTGCAG”, 8820 fluorescence intensity (a.u.).
“CCACACTCCTCGCTCGCCTGCCTCTCTGTTCTTAATTAGCCGGAGTCACCTAGTGCAG”: the binding signal was 8750 fluorescence intensity (a.u.).
The result for “ATTCTATACTTTTGTTTCCCTATCATTTGACGCTTTACACCGGAGTCACCTAGTGCAG” reads 10000 fluorescence intensity (a.u.); that for “CGCTTTTGCACAGTATTTTTATTTGCAGAGTTATGTTTGTCGGAGTCACCTAGTGCAG”, 8090 fluorescence intensity (a.u.).
As for “ATTGTTTTTATAGGGGAGGGGAGGCGGGATCGAGCCCGGGCGGAGTCACCTAGTGCAG”, the binding signal is 15100 fluorescence intensity (a.u.).
On to “TGGAGGAGGGGAGGCCGGGGATTGTTTTTATAGGGGAGGGCGGAGTCACCTAGTGCAG”, for which the binding signal was 30500 fluorescence intensity (a.u.).
With “GGCTTTTATGGGGCGGGCTTTCTTTGGTCAATGGTCACTACGGAGTCACCTAGTGCAG”, the binding signal is 32200 fluorescence intensity (a.u.).
For “TTCTTCTAGAGGAGGAGGAGGCGGCGGGGCGGCGGGCGAGCGGAGTCACCTAGTGCAG” the value was 17300 fluorescence intensity (a.u.); for “GCGCAAACGCTCGAATTTTTGGTTTTGATCCATATGCATACGGAGTCACCTAGTGCAG”, 8580 fluorescence intensity (a.u.).
With “TTTGCGGGTGGAGTTTTTTAAGTTTTTGGATTTCCTGTTTCGGAGTCACCTAGTGCAG”, the binding signal was 11700 fluorescence intensity (a.u.).
For “TTTCCCACGTTTTGTCATTTTTTCAGCTATATATTAATTTCGGAGTCACCTAGTGCAG” the value was 12000 fluorescence intensity (a.u.); for “TCATCGCGGGGCGGGGTGTAGCGGGTGCGAAAAGGAGGCGCGGAGTCACCTAGTGCAG”, 9910 fluorescence intensity (a.u.); for “TTGGTTAGTTGCCACTCTCTCTCGCCGTGACCCTTTTTTACGGAGTCACCTAGTGCAG”, 20600 fluorescence intensity (a.u.).
For “AGAGGGATGGGTGTGGGCAGCGGTGGGCGGTAAGGCACCACGGAGTCACCTAGTGCAG” the value was 9360 fluorescence intensity (a.u.).
In the case of “GCAAGTACTTGGTGGTATATGTTGTTTGGAATAAAAAGGTCGGAGTCACCTAGTGCAG”, the binding signal is 8320 fluorescence intensity (a.u.).
“CCGCTGGCCCTTGTTGACACCTTGACTACGAAATGTATTCCGGAGTCACCTAGTGCAG”: the binding signal is 8980 fluorescence intensity (a.u.).
The result for “GAATCTGCTTCTCATTCTTTTTTTCTTGCTGATCATCATGCGGAGTCACCTAGTGCAG” reads 10200 fluorescence intensity (a.u.); that for “AGGATCTTTATACACATAGCTACCACAATGGCTACAATTACGGAGTCACCTAGTGCAG”, 8130 fluorescence intensity (a.u.).
The result for “CCCAGATTCGCCCCGCACCGCACCGCCCTTGGCTCGCCCCCGGAGTCACCTAGTGCAG” reads 8340 fluorescence intensity (a.u.); that for “GATTTGGTCTGGTTTGGTTGGAGGTTAGCTCGCCTCTGATCGGAGTCACCTAGTGCAG”, 19400 fluorescence intensity (a.u.).
For “GCGCTCGCCGCTGCCGCAAGCTCGCCTCCGACCCCGGCCACGGAGTCACCTAGTGCAG” the value was 9530 fluorescence intensity (a.u.); for “CCACTGACTACTGATGGGTGTGTTGATAGTGTTTTGTCAGCGGAGTCACCTAGTGCAG”, 8870 fluorescence intensity (a.u.); for “TTGCTAAAAAGTCAACGGTGTCAAATATTTCGAAACGGAGCGGAGTCACCTAGTGCAG”, 12300 fluorescence intensity (a.u.).
Regarding “GAAATACTCCAATGGGTTAACTTAGGGTCGGGAAGGGGAGCGGAGTCACCTAGTGCAG”, the binding signal is 10100 fluorescence intensity (a.u.).
Take “TGTTGTTGTGGTGGTGGTGGTGGTGGTAGTGCGTGAGTGACGGAGTCACCTAGTGCAG”: the binding signal was 21200 fluorescence intensity (a.u.).
For “GGAATCTGGGAGGTGGGTGGGCCCCACGGCGGAGACTCCGCGGAGTCACCTAGTGCAG” the value was 17200 fluorescence intensity (a.u.); for “CGTCTCTTTTATCCTTCTTTTTTTTCCCATTTTTCTTTTTCGGAGTCACCTAGTGCAG”, 11900 fluorescence intensity (a.u.).
Regarding “ATTATATGCTAATTACTTTCTCGTTTTACGTACACCAACTCGGAGTCACCTAGTGCAG”, the binding signal was 8420 fluorescence intensity (a.u.).
For “CGATCGGAGGAGGAGGCGGCGGGGAGGGAGGAGGAGGATGCGGAGTCACCTAGTGCAG” the value was 10800 fluorescence intensity (a.u.); for “ATTGCAGCCTTCGCCTCCTTTCCTTCAGGTACACATATTGCGGAGTCACCTAGTGCAG”, 9850 fluorescence intensity (a.u.); for “TCTACACAATTCAAAATCCGGCCCTGTTTATTTTGTACTACGGAGTCACCTAGTGCAG”, 8420 fluorescence intensity (a.u.).
For “TTCTACAGGAGTATCATCATCTTTGTGTTCTGGCTCCTGTCGGAGTCACCTAGTGCAG” the value was 9040 fluorescence intensity (a.u.); for “GCCAACCGCATGCCGTCCCCGATGCCGCCCGCCGTCAACCCGGAGTCACCTAGTGCAG”, 8290 fluorescence intensity (a.u.).
The result for “AACTCTGGCACGATTTTTTTTATTGCAGTTTTCGTCGGATCGGAGTCACCTAGTGCAG” reads 11400 fluorescence intensity (a.u.); that for “GGTGAGGTGGTGGTGGTGGTGGTCGGGAAGTGGCGGCGCCCGGAGTCACCTAGTGCAG”, 16100 fluorescence intensity (a.u.); that for “CGAGGTCGTTTGGTTTTCTTTTCCTTTTTGGTTGTGTGTTCGGAGTCACCTAGTGCAG”, 9070 fluorescence intensity (a.u.).
As for “GCACAAAACCCTCGAGCACCGCCCGCCGCTATATAACAACCGGAGTCACCTAGTGCAG”, the binding signal is 9960 fluorescence intensity (a.u.).
In the case of “ATTTCGGATTTGTATGTATTGTGTTTTTTTAAAAAAAATTCGGAGTCACCTAGTGCAG”, the binding signal was 9880 fluorescence intensity (a.u.).
With “ATGTTCAGTAGTTAAAGAGGATACTGGCCACATGCTTGACCGGAGTCACCTAGTGCAG”, the binding signal is 8790 fluorescence intensity (a.u.).
Turning to “ACTATTTGGATATCCCATTCCAACGCCATTGCCCTCTGTTCGGAGTCACCTAGTGCAG”, the binding signal is 8280 fluorescence intensity (a.u.).
“GTCCTTTCAGTGTTGCGCTTTTGCTTATTGTAGTTATTGGCGGAGTCACCTAGTGCAG”: the binding signal is 16300 fluorescence intensity (a.u.).
On to “CACTCGCCACCGCCGCCCACCCGCAACTGCCGCCGACTCCCGGAGTCACCTAGTGCAG”, for which the binding signal was 10800 fluorescence intensity (a.u.).
The result for “AAACAGACCCTTAATATGCTATATTTGTCTCCAATAAAACCGGAGTCACCTAGTGCAG” reads 8480 fluorescence intensity (a.u.); that for “TTGGCTCGAGGCGGGGCTGGTTGGTTGGTTGGTTTGGTGGCGGAGTCACCTAGTGCAG”, 14600 fluorescence intensity (a.u.); that for “GCCCCAACCTCGTCGCTACCCGCGAGCCTCGGCTTATCGACGGAGTCACCTAGTGCAG”, 65100 fluorescence intensity (a.u.).
Turning to “GCGGCGGGGTTCCTATCCATGGTTTTTTCGGGCTTGTCCACGGAGTCACCTAGTGCAG”, the binding signal is 18900 fluorescence intensity (a.u.).
For “GCTGCTCGGATTTGATTGATTGATTGATTGGCGGGTGGTCCGGAGTCACCTAGTGCAG” the value was 8590 fluorescence intensity (a.u.).
For “AATGTTGTCCTGTCGGCTGCTTCTGCTCCAACGTCAAGTTCGGAGTCACCTAGTGCAG” the value was 8140 fluorescence intensity (a.u.).
